For 39 molecules, outcome and AC50 results are on record in PubChem BioAssay (EPA / NIEHS).

For orientation: AC50 means the midpoint of the concentration-response curve, whichever way the signal moves.

Structures are written as SMILES. The source holds several records for some structures; these can differ, active in one and inactive in another. Calls of active or inactive are those of the source. The calls were made as follows: active = hit-call score of the fitted dose curve at least 0.9, where 1 is the maximum; inactive = score below 0.9.

Bile acid receptor (Homo sapiens), sequence (Q96RI1 whole entry, looked up): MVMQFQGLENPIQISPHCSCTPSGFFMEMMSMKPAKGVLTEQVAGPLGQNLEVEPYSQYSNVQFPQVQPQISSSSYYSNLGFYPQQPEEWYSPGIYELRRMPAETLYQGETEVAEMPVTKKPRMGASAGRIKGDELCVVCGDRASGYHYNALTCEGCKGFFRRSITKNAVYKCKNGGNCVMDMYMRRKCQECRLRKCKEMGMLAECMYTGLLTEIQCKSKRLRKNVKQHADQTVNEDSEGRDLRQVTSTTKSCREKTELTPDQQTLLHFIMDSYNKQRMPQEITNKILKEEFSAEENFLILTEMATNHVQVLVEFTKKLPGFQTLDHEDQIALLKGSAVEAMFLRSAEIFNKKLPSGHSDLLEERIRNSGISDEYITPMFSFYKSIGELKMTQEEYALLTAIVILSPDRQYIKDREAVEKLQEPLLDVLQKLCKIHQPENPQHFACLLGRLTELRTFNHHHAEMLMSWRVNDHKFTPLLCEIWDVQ

The assay addresses Bile acid receptor (Homo sapiens) (UniProt Q96RI1). As to the kind of experiment: ATG_IR1_CIS: Attagene CIS-FACTORIAL HepG2 Assay for human Nuclear Receptor Subfamily 1 Group H Member 4 (NR1H4), IR1 submotif (AID 2282946). The following applies: IR1 reporter transcription, actives raise or lower the signal. On the procedure:
ATG_CIS is a cell-based, multiplexed-readout assay that uses HepG2, a human liver cell line, with measurements taken at 24 hours after chemical dosing in a 24-well plate.ATG_IR1_CIS is one of 52 assay component(s) measured or calculated from the ATG_CIS assay. It is designed to make measurements of mRNA induction, a form of inducible reporter, as detected with fluorescence intensity signals by Reverse transcription polymerase chain reaction (RT-PCR) and Capillary electrophoresis technology.Data from the assay component ATG_IR1_CIS was analyzed into 1 assay endpoint. This assay endpoint, ATG_IR1_CIS, was analyzed with bidirectional fitting relative to DMSO as the negative control and baseline of activity. Using a type of inducible reporter, measures of mRNA for gain or loss-of-signal activity can be used to understand the reporter gene at the transcription factor-level as they relate to the gene NR1H4. Furthermore, this assay endpoint can be referred to as a primary readout, because this assay has produced multiple assay endpoints where this one serves a reporter gene function. To generalize the intended target to other relatable targets, this assay endpoint is annotated to the nuclear receptor intended target family, where the subfamily is non-steroidal.
Human liver HepG2 cells are transiently transfected with multiple reporter transcription units (MRTUs) in 6-well plates using FuGene 6 reagent (Roche; 3 ml FuGene/1 mg DNA). The MRTU constructs are regulated by a cis-regulating element (promoter). […] A major difference between the CIS and TRANS system is that in CIS activities of endogenous TFs are measured, whereas the TRANS assay evaluates changes in activities of exogenous, chimeric NR-Gal4 proteins. […] At the end of 24 hour incubation, total RNA was isolated using TriZol reagent (Invitrogen). The isolated RNA is then reverse-transcribed using oligo(dT) primer and Mo-MLV reverse transcriptase (Invitrogen) with DNAse I (Ambion) treatment for 30 min. The one-tenth of the produced cDNA was amplified by PCR using Taq DNA polymerase (Invitrogen) and two reporter sequence-specific primers. The PCR products were fluorescently labeled by primer extension with 6-arboxyfluorescein (6-FAM) 5'-labeled reporter sequence-specific primer (2 min at 95 C, 20 s at 68 C and 10 min at 72 C) and these products were digested with 5U of HpaI (New England Biolabs) for 2h at 37 C. The fragments were purified using Qiaquick PCR columns (Qiagen), analyzed on an ABI 3130xL genetic analyzer (Applied Biosystems) with peak positions identified by using a set of X-rhodamine (ROX)-labeled MapMarker1000 molecular weight standards (BioVentures). The raw capillary electrophoresis data was processed using Attagraph software (Attagene).
Regarding `O=C(NCc1ncc(C(F)(F)F)cc1Cl)c1c(Cl)cccc1Cl`, the molecule was called inactive.
Regarding `Cc1cc(C(=C2C=CC(=Nc3ccc(S(=O)(=O)O)cc3)C=C2)c2ccc(Nc3ccc(S(=O)(=O)O)cc3)cc2)cc(S(=O)(=O)O)c1N`, the result was inactive.
On to `CCc1cccc(CC)c1N(COC)C(=O)CS(=O)(=O)O`, for which the result was inactive.
Still for that read-out and setting: the same measure for `O=C1OC(=O)c2cc(-c3ccc4c(c3)C(=O)OC4=O)ccc21`: “inactive”; for `CC(C)(O)C(=O)c1ccccc1`: “inactive”.
Still for that read-out and setting: the same measure for `O=C(O)CCC(F)(F)C(F)(F)C(F)(F)C(F)(F)C(F)(F)F`: “inactive”; for `C=CCOCC(CO)(CO)CO`: “inactive”.
Turning to `Cc1cc(C(C)(C)C)c(O)c(C(C)(C)C)c1`, the AC50 was 60 µM (active) and the call was inactive.
Take `CCC(C)c1nccnc1OC` (stereo not given): the molecule was classed as inactive.
Consider `CCCCCCC(C)(C)C(=O)O`, for which the call was inactive.
As to `FC(F)(F)C1(F)C(F)(F)C(F)(F)C(F)(F)C(F)(C(F)(F)F)C1(F)F` (stereo not given), the result was inactive.
For the molecule `Nc1cc(Cl)c(-c2cc(Cl)c(N)cc2Cl)cc1Cl`, the molecule was classed as inactive.
`Cn1sccc1=O`: the outcome was inactive.
Regarding `CCCCCCCCCCCCCC[n+]1ccccc1`, the molecule was classed as inactive.
`CC(C)(C)C1CCCCC1O` (stereo not given): the molecule was classed as inactive.
Take `COc1ccc(C#N)cc1`: the result was inactive.
Consider `COC(=O)C(F)(F)C(F)(F)C(F)(F)F`, for which the call was inactive.
For the molecule `Cc1ccccc1OCC(=O)O`, the call was inactive.
For `CC(=O)CC(C)C`, the outcome was inactive.
Take `Cc1[nH]nc2c1N=C(c1ccccc1Cl)c1cc([N+](=O)[O-])ccc1N2`: the AC50 is 2.08 µM (active).
Turning to `CN(Cc1cnc2nc(N)nc(N)c2n1)c1ccc(C(=O)N[C@@H](CCC(=O)O)C(=O)O)cc1`, the result was inactive.
`CCCCC(CC)C(=O)OCCOCCOCCOCCOC(=O)C(CC)CCCC` (stereo not given): the call was inactive.
`NNC(=O)CCCCC(=O)NN`: the result was inactive.
With `O=CC(F)(F)C(F)(F)C(F)(F)F`, the result was inactive.
The same measure, in the same setting: the same measure for `C=CC(=O)OCCN(CC)CC`: “inactive”.
For the molecule `O=S(=O)(c1ccc(OCc2ccccc2)cc1)c1ccccc1O`, the AC50 was 56 µM (active).
For the molecule `Nc1ccn([C@@H]2O[C@H](CO)[C@@H](O)C2O)c(=O)n1` (stereo not given in full), the molecule was classed as inactive.
Consider `NNc1nc(-c2ccc([N+](=O)[O-])cc2)cs1`, for which the outcome was inactive.
As for `CCO[Si](C)(C)OCC`, the outcome was inactive.
Consider `C=Cc1ccc(O)c(OC)c1`, for which the molecule was classed as inactive.
On to `CC1=NN(c2ccccc2)C(=O)C1`, for which the call was inactive.
Regarding `O=C(O)CN(CCCN(CC(=O)O)CC(=O)O)CC(=O)O`, the call was inactive.
Same read-out and setting: the same measure for `Cc1ccc(C(=O)c2ccccc2)cc1`: “inactive”; for `O=C(OC(=O)C(F)(F)C(F)(F)F)C(F)(F)C(F)(F)F`: “inactive”; for `Oc1c(Cl)cc(Cl)cc1Sc1cc(Cl)cc(Cl)c1O`: “inactive”.
The same measure, in the same setting: the same measure for `Cc1ccc2ccc3ccc(C)cc3c2c1`: “inactive”.
In the case of `CCCCCCCCC1CCC(=O)O1` (stereo not given), the outcome was inactive.
Take `CC(C)(C)c1ccc(CCC=O)cc1`: the result was inactive.
On to `C[N+](C)(CCCNS(=O)(=O)CCC(F)(F)C(F)(F)C(F)(F)C(F)(F)C(F)(F)C(F)(F)F)CC(=O)[O-]`, for which the outcome was inactive.
